# From ChEMBL document CHEMBL3433997, “St. Jude Leishmania screening dataset” (2016)
# What was measured:
# Type in all cases: functional
# [1] = target: Solute carrier family 2, facilitated glucose transporter member 1 (Homo sapiens) (UniProt P11166); assay: ST_JUDE_LEISH: Cytotoxicity at 2uM final concentration against transgenic Leishmania Mexicana promastigotes LmGLUT1 that are glucose transport deficient and complemented with the human glucose transporter GLUT1. Activity is measured by DNA content using SYBR green in vitro
# Sequence of Solute carrier family 2, facilitated glucose transporter member 1 (Homo sapiens) (P11166 whole entry): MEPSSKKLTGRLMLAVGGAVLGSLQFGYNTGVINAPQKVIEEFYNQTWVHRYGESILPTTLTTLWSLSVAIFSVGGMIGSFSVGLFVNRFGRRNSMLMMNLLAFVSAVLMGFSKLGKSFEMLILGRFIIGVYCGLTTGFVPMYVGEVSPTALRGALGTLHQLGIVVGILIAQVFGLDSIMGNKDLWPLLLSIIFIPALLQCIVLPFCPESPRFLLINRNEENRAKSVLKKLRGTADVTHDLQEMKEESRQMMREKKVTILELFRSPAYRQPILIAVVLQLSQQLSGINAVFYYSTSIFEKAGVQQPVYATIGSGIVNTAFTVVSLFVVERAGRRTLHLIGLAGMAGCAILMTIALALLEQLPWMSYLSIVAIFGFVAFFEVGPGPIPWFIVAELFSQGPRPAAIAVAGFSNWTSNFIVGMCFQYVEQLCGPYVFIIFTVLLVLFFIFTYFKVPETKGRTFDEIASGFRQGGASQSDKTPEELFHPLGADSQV
# [2] = target: Hexose transporter 1 (Plasmodium falciparum) (UniProt O97467); assay: ST_JUDE_LEISH: Cytotoxicity at 2uM final concentration against transgenic Leishmania Mexicana promastigotes LmPfHT that are glucose transport deficient and complemented with the Plasmodium falciparum hexose transporter. Activity is measured by DNA content using SYBR green in vitro
# [3] = target: Glucose transporter (Leishmania mexicana) (UniProt O61059); assay: ST_JUDE_LEISH: Cytotoxicity at 2uM final concentration against transgenic Leishmania Mexicana promastigotes LmGT2 that are glucose transport deficient and complemented with the L. Mexicana glucose transporter 2. Activity is measured by DNA content using SYBR green in vitro
Compound,inhibition [1] [%],inhibition [2] [%],inhibition [3] [%]
O=C(/C=C/c1ccc(Cl)c(Cl)c1)N1CCC(CN2CCC(c3c[nH]c4cnccc34)CC2)CC1,4.52,3.14,4.67
CC(Nc1ccnc2cc(Cl)ccc12)c1ccc(S(N)(=O)=O)cc1 (centres undefined),-1.53,1.3,2.92
CC(C)(C)c1ccc(NC(=O)c2ccc(CN3CCCN(CC4CCCCC4)CC3)cc2)cc1,3.27,1.6,5.35
CCCCCCCCCc1c(C)[nH]c2ccccc2c1=O,-1.28,2.65,2.28
Cc1cc(N[C@@H](Cc2ccccc2)C(=O)NCc2cccc(F)c2)nc(NCCOc2ccccc2)n1,4.2,-1.41,-0.15
N#Cc1ccc(N(CCOc2ccc(Cl)c(Cl)c2)Cc2ccccc2C(F)(F)F)cc1C(F)(F)F,2.54,-0.11,0.26
O=C(NCC1CC1)C1CCN(C(c2ccccc2)c2ccc(Cl)c(Cl)c2)CC1 (centres undefined),-0.49,1.49,0.06
O=C(Nc1cccc(CN2CCCN(Cc3ncc[nH]3)CC2)c1)c1ccc(Cl)c(Cl)c1,2.9,3.94,5.79
Cc1c(CNCCCNc2nc3cscc3[nH]2)sc(C(F)F)c1Br,6.65,4.46,2.43
O=C(CCc1c[nH]cn1)Nc1cccc(-c2ccc(-c3nc4ccccc4[nH]3)cc2)c1,6.89,4.68,6.77
COc1ccc(CNCCc2cccs2)cc1-c1ccc(S(=O)(=O)NCCN2CCCC2)cc1,5.85,5.79,2.85
COc1ccc(C(=O)Nc2cc(Br)c3c(c2)CNCC3)cc1Br,2.73,3.54,1.69
COc1ccc2nccc(N3CCC(NCCNCc4cc5c(cn4)OCCO5)C3)c2n1 (centres undefined),2.14,2.64,3.54
O=S(=O)(c1ccccc1)n1ccc2cc(Nc3ncnc4cc(C#C[C@H]5CCCN5)sc34)ccc21,2.91,2.14,-0.2
CC(C)c1ccc(NC(=O)c2ccc(C(=O)NCC3CCN(CC4CCCCC4)CC3)cc2)cc1,3.12,1.53,1.95
O=C(NCCCCN1CCC(O)(c2ccc3c(c2)OCO3)CC1)c1ccc(NC(=O)c2ccc(Cl)cc2)cc1,-1.5,1.45,-1.6
COc1ccc(-c2ccc(S(=O)(=O)Nc3cc4c(cc3OC(C)C)CCN(C)CC4)cc2)cc1,1.81,2.48,1.21
CNC(=O)c1cnc(Nc2ccc(N3CCOCC3)cc2)nc1Nc1cccc(OC)c1,-0.53,-1.08,-2.23
COc1cc([N+](=O)[O-])ccc1NC(=O)Nc1ccc(OC(F)(F)F)cc1,1.06,2.37,-2.01

Compound,inhibition [1] [%],inhibition [2] [%],inhibition [3] [%]
CCCSc1nc2c(c(=O)n1Cc1ccco1)C1(CCCCC1)Cc1ccccc1-2,1.22,1.9,1.88
Clc1ccc(OC2CCC(Cn3ccnc3)(c3ccc(Cl)cc3Cl)CC2)c(Cl)c1 (centres undefined),6.14,3.28,-0.14
O=C(NCC1CCC(C(=O)NCc2cccc(C(F)(F)F)c2)CC1)c1ccc(O)c(-c2ccc(Cl)c(Cl)c2)c1 (centres undefined),0.99,2.82,2.98
Nc1ccnc(N2CCC(CCOc3cc(C(F)(F)F)nc4c(C(F)(F)F)cccc34)CC2)c1,25.6,43.4,10.2
CN(C)CCCNCc1ccc(-c2ccc(F)c(Cl)c2)o1,-0.74,0.82,-0.76
COc1cc2c(cc1NS(=O)(=O)c1ccc(OCc3ccc(Br)cc3)cc1)CCN(C1CCC1)CC2,0.64,-0.8,-0.51
CCCc1c(Cl)cc(CNCCCNc2nc3ccncc3[nH]2)cc1Cl,1.35,3.89,1.39
CC1(CCc2ccccc2)N=C(N)N(Cc2ccccc2)C(=O)C1c1ccc(Cl)c(Cl)c1 (centres undefined),3.32,2.08,0.94
O=C(NC(NC(=S)Nc1ccc([N+](=O)[O-])cc1)C(Cl)(Cl)Cl)c1cccc(Cl)c1 (centres undefined),-0.29,-1.54,-0.06
Cc1ccc(Cc2cccc3nc(N)nc(N)c23)cc1,1.2,0.71,-0.6
O=C(Nc1ccc2c(c1)CCN2C1CCN(Cc2cccc(F)c2F)C1)c1ccco1 (centres undefined),2.08,1.62,2.93
CN1CCc2cc(NS(=O)(=O)c3ccc(-c4ccc(Cl)s4)cc3)c(N3CCCCC3)cc2CC1,-0.61,0.7,-2.07
CC(C)c1sc(N2CCCCC2)nc1C(=O)Nc1ccc(F)cc1C(F)(F)F,2.82,0.82,2.35
O=C(NC1CCN(Cc2ccccc2)CC1)c1cc(-c2ccncc2)nc2ccc(Cl)cc12,4.96,3.26,0.14
CC(=O)NC1=NC(C)(C)N(OCc2ccc(Cl)c(Cl)c2)C(NC(C)=O)=N1,-0.21,-0.25,-1.61
Cc1ccc(/C=C/C(=O)N2CCC(CCN3CCC(c4c[nH]c5ccccc45)CC3)CC2)cc1C,1.87,1.19,6.17
O=C(Nc1cccc(N2CCC(NCCCc3ccncc3)CC2)c1)c1cccc(C(F)(F)F)c1,3.33,5.68,4.83
Cn1nc(C(F)(F)F)c(-c2ccc(Br)cc2)c1NC(=O)Nc1ccc(F)cc1F,1.12,1.19,1.25
CNS(=O)(=O)Cc1ccc(Nc2nccc(Nc3cccc4c3cnn4C(=O)Nc3ccccc3)n2)cc1,4.38,3.98,3.72
